Screening data from PubChem BioAssay.
In the library only some 1.3% were active in any assay of this set; here they are far more common.
DNA Pol III inh: inhibitors of bacterial DNA polymerase III holoenzyme. reconstituted DNA polymerase III holoenzyme replication, biochemical. Potency, µM (highest dose often 57.1 µM), inactives show at the highest dose activity change, negative = inhibition. hit rate 0.25% among 71,000; also: potency is read from the fitted curve at half-maximal effect; % is scaled to controls: 0 for no effect and ±100 for the full control effect
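Reconstituted *E. coli* holoenzyme (0.35 nM Pol III, 1 nM beta, 154 nM SSB, 2 nM primase) was preincubated with compound for 15 min at RT. Synthesis on 1.4 nM ssM13Gori ran 35 min, then was stopped with PicoGreen/EDTA and read as dsDNA fluorescence.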
YjeE inh: displaces an ADP probe from E. coli YjeE (TsaE) | Potency, µM | purified YjeE enzyme, qHTS inhibition assay | AID 605 | hit rate 0.05% among 71,000 | P0AF67
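Fluorescence polarization of a BODIPY Texas Red–ADP probe (2 uM) bound to purified YjeE (10 uM) was read after 15 min room-temperature incubation with compounds. Loss of polarization marks inhibitors; ADP serves as titrated control.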
USP2a inhib: USP2a (human) protease inhibition; O75604; USP2a enzymatic assay, qHTS inhibition; Potency, µM (titrated, usually from 38.3 µM), without a hit: at the top dose activity change, negative = inhibition, usual class: inhibitors; hit rate 0.1% among 60,000; also: potency is read from the fitted curve at half-maximal effect; nearly all actives have a fitted effect of over 60% in size
Target sequence (O75604 whole entry, looked up): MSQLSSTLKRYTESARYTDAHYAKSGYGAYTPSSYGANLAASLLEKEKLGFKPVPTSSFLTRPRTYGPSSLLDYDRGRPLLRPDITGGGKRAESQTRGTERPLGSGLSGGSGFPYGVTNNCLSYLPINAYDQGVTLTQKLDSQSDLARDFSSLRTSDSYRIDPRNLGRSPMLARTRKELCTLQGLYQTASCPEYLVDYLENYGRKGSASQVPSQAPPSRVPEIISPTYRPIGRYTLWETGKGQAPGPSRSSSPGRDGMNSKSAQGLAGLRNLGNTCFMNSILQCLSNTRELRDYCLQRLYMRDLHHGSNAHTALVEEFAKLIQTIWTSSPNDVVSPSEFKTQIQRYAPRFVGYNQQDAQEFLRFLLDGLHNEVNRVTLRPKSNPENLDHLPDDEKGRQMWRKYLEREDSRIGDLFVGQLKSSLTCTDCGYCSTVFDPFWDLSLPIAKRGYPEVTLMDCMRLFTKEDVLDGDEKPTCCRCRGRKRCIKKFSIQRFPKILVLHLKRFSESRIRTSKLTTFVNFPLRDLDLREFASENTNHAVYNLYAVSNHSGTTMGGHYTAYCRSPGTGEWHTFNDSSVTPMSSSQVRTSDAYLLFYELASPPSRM
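USP2 core (20nM final) preincubated 30 min RT with compound, then Ub-PLA2 20nM and NBD C6-HPC 20uM final added; buffer 20mM Tris-HCl pH 8.0, 2mM CaCl2. Fluorescence Ex 460/Em 535 read at 0 and 2.5 h; normalized to NEM.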
ERK AVP inh: inhibitors of vasopressin-stimulated ERK signaling pathway; AID 995; hit rate 0.99% among 72,000; Potency, µM (series often up to 57.5 µM), for the others: top-dose activity, negative = inhibition, usual class: inhibitors; HEK293-V1b, vasopressin-stimulated pERK AlphaScreen; also: potency is read from the fitted curve at half-maximal effect; % is scaled to controls: 0 for no effect and ±100 for the full control effect; nearly all actives have a fitted effect of over 55% in size
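HEK293 cells stably expressing V1b receptor, preincubated 30 min at 37 °C with compound, then stimulated 5 min with 25 nM vasopressin. Phospho-ERK by AlphaScreen SureFire after 5 h RT; normalized to DMSO and vasopressin; AC50 by Hill fit.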
BRCT PPI green: BRCA1 BRCT-phosphoprotein interaction inhibition. P38398. BRCA1 BRCT-phosphopeptide binding, green fluorescence polarization. Potency, µM (series often up to 76.9 µM), for the others: at the highest dose activity change, negative = inhibition, usual class: inhibitors. hit rate 0.05% among 75,000. AID 875;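 also: potency is read from the fitted curve at half-maximal effect; plate controls were peptide without protein for full effect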
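Compounds were incubated for 12 min at room temperature with a complex of 100 nM fluorescein-tagged pBACH1 decapeptide and 250 nM His-tagged BRCT protein. Buffer was phosphate pH 7.3 with EDTA, DTT and Tween 20. Disruption of binding lowers the polarization signal.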
BRCT inh red: BRCT-phosphoprotein interaction inhibition (red fluorophore) | AID 892 | hit rate 0.03% among 75,000 | BRCT-phosphopeptide binding, red fluorescence polarization | Potency, µM (series often up to 76.9 µM), without a hit: at the highest dose activity change, negative = inhibition, most hits filed as inhibitors | P38398; also: % is scaled to controls: 0 for no effect and ±100 for the full control effect
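Fluorescence polarization: 100 nM His-tagged BRCA1 BRCT with 100 nM TAMRA-labelled phospho-BACH1 decapeptide, phosphate buffer pH 7.3 with 150 mM NaCl, DTT, 0.01% Tween 20; 12 min RT. Binding inhibition seen as FP decrease.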
Active calls of the source: *; i = inactive; ? = inconclusive; . = no result shown; ! = not confirmed by another sample; [ ] = another dose, or the depositor's remark. Calls follow the shape of the dose curve; as a rule, active = well fitted curve in the direction sought with a large enough effect; inconclusive = small, poorly fitted or top-dose-only effect, or another doubt; inactive = no such curve, though single readings can be large; an effect the other way counts as inactive or inconclusive.

SMILES	DNA Pol III inh	YjeE inh	USP2a inhib	ERK AVP inh	BRCT PPI green	BRCT inh red
c1ccc(-c2nc3nonc3nc2-c2ccccc2)cc1	5%	i	-10%	13µM*	-3%	-1%
C=CCNC(=O)c1sc(=S)n(-c2ccc(C(=O)OCC)cc2)c1N	4%	i	9%	24%	-4%	0%
Oc1ccc(Cl)cc1Cc1cc(Cl)cc(Cc2cc(Cl)ccc2O)c1O	-6%[11.4 µM]	i	.	2%[11.5 µM]	0%[15.4 µM]	1%[15.4 µM]
CCCc1nnc2n1N=C(c1ccc(OC)c(OC)c1)CS2	-3%	i	0%	16µM*	2%	0%
O=C(Nc1nc2ccccc2s1)C1CCCN1S(=O)(=O)c1ccc(Cl)cc1 (centres undefined)	-2%	i	29%	20µM*	2%	-2%
CCCC(=O)c1ccc(N2CCN(C(=O)c3ccccc3Br)CC2)c(F)c1	2%	i	8%	25µM*	0%	1%
CCCCCCCCCCCCCCCCOC[C@@H](COCC(F)(F)F)OP(=O)(O)OCO	-7%	i	.	.	.	.
COc1c(-c2coc3cc4c(cc3c2=O)CC(OC(C)=O)C(C)(C)O4)ccc2c1C=CC(C)(C)O2 (centres undefined)	.	.	38%	16µM*	2%	1%
O=C(Nc1ccccc1C(F)(F)F)c1cccnc1	1%	i	-2%	-3%	-2%	1%
C=CC1=C(C)C2=NC1=CC1=NC(=CC3=NC(=CC4=NC(=C2)C(C)=C4CCC(=O)O)C(CCC(=O)O)=C3C)C(C=C)=C1C.[Zn]	25µM*	79µM*	.	10%	?	32µM*
Cc1cc2nc3c(=O)[nH]c(=O)nc-3n(CC(O)C(O)C(O)CO)c2cc1C (centres undefined)	227%	i	63%	-25%	13µM*!	-9%
[O-][n+]1onc2c1CCc1c-2nn(-c2ccccc2Cl)[n+]1[O-]	-2%	i	3%	15%	-2%	1%
Cn1nc(-c2ccc(C(=O)Nc3cccnc3)cc2)c2ccccc2c1=O	-4%	i	3%	?	0%	-2%
CCCCn1c(SCC(=O)OC)nc2c1c(=O)n(C)c(=O)n2C	0%	i	3%	16µM*	1%	0%
c1ccc(-c2csc3ncn4cnnc4c23)cc1	1%	i	-2%	6.3µM*	-3%	-3%
CCOC(=O)c1ccc(NCc2ccc3c(c2)OCO3)cc1	-2%	i	13µM*	9%	-5%	-2%
O=c1c(O)c(-c2ccc(O)c(O)c2)oc2c(OC[C@H]3O[C@@H](O)[C@@H](O)[C@H](O)[C@@H]3O)c(O)cc(O)c12	-28%	i	.	.	.	.
CC(=O)OCC1OC(C#Cc2ccc(Cl)cc2)C=CC1OC(C)=O (centres undefined)	.	.	.	6%[11.5 µM]	0%[15.4 µM]	1%[15.4 µM]
C[C@@H]1C[C@@H]2[C@H]3CCC4=CC(=O)C=C[C@]4(C)[C@]3(Cl)[C@@H](O)C[C@@]2(C)[C@@]1(O)C(=O)CO	-4%	i	8%	-3%	-1%	-1%
COc1cccc(N2CCN(S(=O)(=O)c3ccc4nc(-c5ccccc5)[nH]c4c3)CC2)c1	-2%	i	37%	-25%	0%	0%
Cc1cccc(Nc2nn3c(=O)c4ccccc4nc3s2)c1	3.2µM*	i	-28%	-16%	0%	2%
Nc1nc(-c2ccco2)c(-c2ccco2)s1	?	i	16%	?	-14%	-20%
O=C1c2ccccc2C(=O)c2c(O)c(O)cc(O)c21	.	.	-84%	32µM*	-21%	40µM*
Cc1noc(NS(=O)(=O)c2ccc(NC(=O)COc3ccc(Cl)cc3Cl)cc2)c1C	-5%[11.4 µM]	i	30%[7.66 µM]	2.5µM*	-1%	-2%
Cn1cccc1Cc1nnc(SCC(=O)Nc2ccc3c(c2)OCO3)n1CCc1ccccc1	1%	i	.	16µM*	0%	-1%
SMILES	DNA Pol III inh	YjeE inh	USP2a inhib	ERK AVP inh	BRCT PPI green	BRCT inh red
CC(C)c1nc2oc3c(=O)[nH]cnc3c2c2c1CCC2	-6%	i	1.6µM*	-13%	-4%	-1%
O=C1C=CC(=O)C2=C1C1c3ccccc3C2c2ccccc21	.	.	.	-10%	-2%	0%
Cn1c(=O)c2c(nc(CN3CCC(C(N)=O)CC3)n2Cc2c(F)cccc2Cl)n(C)c1=O	-3%	i	7%	-1%	1%	0%
COc1ccc(NC(=O)c2cnn3c(C(F)(F)F)cc(-c4ccco4)nc23)cc1OC	1µM*	i	-4%[7.66 µM]	-21%	-8%	-1%
Cc1cccc(NC(=O)Nc2ccc(C#N)cc2)n1	25µM*	i	.	-1%	-4%	-1%
CCn1c(SCC(=O)Nc2nc3ccccc3s2)nnc1-c1ccc(OC)cc1	-10%	i	42%	18%	-5%	-3%
O=c1c2ccccc2nnn1CSc1nnc(Nc2ccccc2)s1	-6%	i	-3%	-3%	-3%	0%
C=C/C(C)=C/[C@]1(C)SC(=O)C(C)=C1O	-13%	i	9%	18%	-1%	-2%
CC(C)(C(=O)O)c1ccc([C@@H](O)CCCN2CCC(C(O)(c3ccccc3)c3ccccc3)CC2)cc1	-5%	i	9%	-27%	-2%	2%
CCN(CC)S(=O)(=O)c1cc(C(=O)Nc2nncs2)c(Cl)cc1Cl	-6%	i	4%	32µM*	-1%	0%
Cc1cc(C)c2cc(CN(CCN3CCCC3)C(=O)Nc3ccc(F)cc3)c(=O)[nH]c2c1	1%	i	39%	0%	3%	0%
O=C(Nc1nc2c(Cl)cccc2s1)c1ccc(Br)o1	0%	i	4%	25µM*	-1%	0%
COc1cc(OC)c(OC)cc1CNc1cc(C)ccc1OC	-2%	i	-18%	25µM*	0%	-1%
CCc1cccc2c3c([nH]c12)[C@](CC)(CC(=O)O)OCC3	-4%	i	.	.	.	.
Cc1occc1-c1nnc(SCC(=O)c2cc3ccccc3oc2=O)o1	?	i	?	16µM*	?	-6%
COc1ccc(-c2nc(=S)[nH][nH]2)cc1	0%	i	-2%	-16%	1%	1%
COc1ccccc1N1CCN(S(=O)(=O)c2cccc3nsnc23)CC1	-2%	i	7%	-25%	-1%	1%
Cc1cc(C)cc(N(CC(=O)O)S(=O)(=O)c2cccnc2)c1	-6%	i	.	.	0%	-1%
CC(=O)OCC(=O)NCc1ccc2c(c1)OCO2	-4%	i	1%	1%	-1%	0%
